Assay results: PubChem BioAssay
“And” between values parts separate entries of the source, which are not always exact repeats. Equal values may be shown once. The source made the active and inactive calls.

Tests used:
[1] = A549 cell viability effects, profiling panel, calcein-AM fluorescence, 48 h, basal (AID 1162); conditions: higher = more signal
[2] = adipocyte viability effects, profiling panel, cell-based, 3T3-L1 adipocytes, calcein-AM fluorescence, 48 h, basal (AID 1163); conditions: 3T3-L1 adipocytes viability, higher = more signal
[3] = HepG2 cell viability effects, profiling panel, calcein-AM fluorescence, 48 h, basal (AID 1164); conditions: higher = more signal
[4] = MM1S cell viability effects, profiling panel, calcein-AM fluorescence, 48 h, basal (AID 1165); conditions: higher = more signal;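 also: viability of MM1S multiple myeloma cells under basal unstimulated conditions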
[5] = basal RPMI8226 viability, no added stimulus, profiling panel, cell-based, calcein-AM fluorescence, 48 h, PK04 Diversity Set (AID 1166); conditions: RPMI8226 myeloma viability, higher = more signal;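 also: cells grown under basal conditions without added stimulus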
[6] = basal HepG2 mitochondrial membrane potential changes, profiling panel, cell-based, JC-1 fluorescence, 24 h, 100 nL compound (AID 1167); conditions: higher = more signal
[7] = basal 3T3-L1 adipocyte mitochondrial potential changes, profiling panel, cell-based, JC-1 fluorescence, 3T3-L1 adipocytes, 24 h, 100 nL compound (AID 1168); conditions: JC-1 mitochondrial fluorescence, higher = more signal, called active from +8 up or from −8 down
[8] = basal RPMI8226 mitochondrial membrane potential changes, profiling panel, cell-based, JC-1 fluorescence, 24 h, 100 nL compound (AID 1169); conditions: RPMI8226 myeloma, JC-1 mitochondrial potential fluorescence, higher = more signal
[9] = basal MM1S mitochondrial membrane potential changes, profiling panel, cell-based, JC-1 fluorescence, 24 h, 100 nL compound (AID 1170); conditions: higher = more signal
[10] = A549 lung cancer cell viability effects, profiling panel, resazurin fluorescence, 24 h, PK04 Diversity Set (AID 1171); conditions: higher = more signal, called active from +8 up or from −8 down
Also: test concentration not given here.

SMILES | z-score [1] | z-score [2] | z-score [3] | z-score [4] | z-score [5] | z-score [6] | z-score [7] | z-score [8] | z-score [9] | z-score [10]
COC(=O)c1c2oc(c1C(=O)OC)C(=O)N[C@@H](Cc1ccccc1)Cn1cc(nn1)C1(CCCCC1)NC(=O)N[C@H](CO)CC2 | 2.13 and 1.06 | -0.29 and 0.184 | 0.893 and 0.0236 | 0.434 and -0.392 | 1.51 and -1.13 | 1.09 and 4.63 | 0.354 (inactive) and -0.852 (inactive) | -0.0874 and -0.0745 | 0.559 and -0.594 | 0.976 (inactive) and 1.37 (inactive)
CO[C@H]1COC(=O)CC=C[C@@H](C)COC(=O)[C@@H](OCc2ccccc2)C=C[C@@H]1C | 0.497 | 0.146 | 0.835 | 0.301 | 0.608 | 0.952 | -0.0508 (inactive) | -0.442 | -0.414 | -0.34 (inactive)
CN1C(=O)C2CC=C([C@H]3Oc4ccccc4S(=O)(=O)N4CCC[C@@H]34)CC2C1=O (stereo not given in full) | -0.657 and 0.15 | -0.109 and 0.323 | -0.926 and -0.369 | 0.49 and 0.288 | -0.177 and -0.215 | -0.649 and 0.00971 | 0.243 (inactive) and 0.347 (inactive) | 0.439 and 0.341 | 0.123 and -0.0296 | 0.0976 (inactive) and -0.125 (inactive)
COC(=O)C1=C(C)N(Cc2ccccc2)[C@]23O[C@](C(=O)OC)(C(=O)N2[C@@H]1c1ccccc1)[C@H]1CCCC(=O)[C@H]13 | 0.144 and -0.51 | 0.474 and 0.827 | -0.336 and -0.818 | -3.25 and -1.15 | -1.18 and -0.337 | 0.662 and 0.827 | 1.33 (inactive) and 0.966 (inactive) | -0.736 and 0.0334 | 0.291 and -0.342 | 0.207 (inactive) and -0.277 (inactive)
C[N+](C)(C)CCCCCCNC(=O)[C@H]1C[C@H]2C(=O)N[C@@H](CCCC[N+](C)(C)C)C(=O)N2[C@H]1c1ccc(O)cc1 | -0.512 and 0.597 | 0.222 and -0.596 | -1.45 and -0.367 | -0.602 and 0.494 | -0.149 and -0.0976 | -1.34 and -0.105 | 0.913 (inactive) and 0.345 (inactive) | -0.169 and 0.432 | -0.657 and -0.528 | -0.673 (inactive) and -0.0771 (inactive)
CCC[C@@H]1C[C@@]1(CCC)[C@@H](NC(=O)c1ccc(-c2ccccc2)cc1)c1cccc(Cl)c1 | -2.26 and 0.247 | -0.882 and -0.867 | -2.12 and 1.52 | -2.16 and -0.143 | -2.94 and -1.06 | -0.93 and 2.74 | -0.723 (inactive) and 0.883 (inactive) | -0.256 and 0.137 | -0.647 and -1.16 | 2.06 (inactive) and 0.608 (inactive)
